A selection: hits, their analogues and other compounds. The true share with any hit is near 21%.
Pf growth 96h: P. falciparum growth inhibition at 96 hour, primary screen for plastid delayed-death inhibitors; 320,000 compounds, 6.9% hits; P. falciparum luciferase reporter growth, 96 h; Potency, µM (top dose mostly 28.7 µM), for inactives: top-dose activity change, negative = inhibition, actives largely listed as inhibitors; active means well fitted inhibition curve with a large enough effect; inconclusive means small, poorly fitted or top-dose-only effect, or another doubt; inactive means no such curve, though single readings can be large or run the other way; further: potency means the concentration at half of the fitted maximal effect; on the % scale 0 is the no-effect control and ±100 the full control effect
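P. falciparum expressing integrated firefly luciferase, in erythrocytes at 2% hematocrit, 0.05% parasitemia, incubated with compounds 96 h at 37 C, 5% CO2. Growth inhibition read as loss of luminescence; two-generation exposure targets delayed-death apicoplast inhibitors.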
SARS PLP yeast: inhibitors of SARS-CoV papain-like protease in yeast; S. cerevisiae expressing SARS-CoV PLpro, growth rescue; Potency, µM (doses to about 32.9 µM), inactives show at the highest dose activity, positive = growth rescue, hits mostly activators; 330,000 compounds, 0.19% hits; AID 485353; further: potency means the concentration at half of the fitted maximal effect; 0% is about no effect; nearly all actives have a fitted effect of over 55% in size
Cycloheximide cs: counter-screen for Shiga toxin inhibitors: cycloheximide protein synthesis inhibition. 300,000 compounds, 12% hits. max response, %. cell reporter, cycloheximide protein synthesis inhibition counterscreen; in the data active means max response mostly above about 13%, no sharp cut-off; inactive means mostly below about 14%; further: read at 38.3 µM for the half of the compounds with a filed dose; 0% is about no effect
Pf growth 48h: inhibits P. falciparum growth in the first generation, 48 h; P. falciparum luciferase growth in erythrocytes, 48 h; Potency, µM (top dose mostly 28.7 µM), without a hit: at the top dose activity change, negative = inhibition, actives largely listed as inhibitors; 310,000 compounds, 5.9% hits; AID 504832; active means well fitted inhibition curve with a large enough effect; inconclusive means small, poorly fitted or top-dose-only effect, or another doubt; inactive means no such curve, though single readings can be large or run the other way; further: potency means the concentration at half of the fitted maximal effect; on the % scale 0 is the no-effect control and ±100 the full control effect
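A one-generation exposure of luciferase-tagged malaria parasites in RPMI 1640/Albumax erythrocyte culture, 37 C and 5% CO2. Inhibition is inferred from decreased luminescence after adding detection reagent.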
NS1 function inh: blocks influenza NS1 protein function | Potency, µM (titrated, usually from 46.1 µM), for the others: at the top dose activity, positive = more growth | AID 2326 | 270,000 compounds, 0.4% hits; further: potency means the concentration at half of the fitted maximal effect; actives are rising curves; nearly all actives have a fitted effect of over 50% in size
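Compounds were scored for reversing the slow growth caused by influenza A NS1 in S. cerevisiae, measured by optical density at 600 nm. Assay medium contained 2% galactose at pH 6.0; NS1-free yeast of the same strain were the positive control.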
Shiga toxin inh: Shiga toxin inhibition. Vero cells, Shiga toxin protein synthesis inhibition reporter. inhibition, % at 38.7 µM. 290,000 compounds, 9.2% hits. AID 2315; in the data active means inhibition mostly above about 28%, no sharp cut-off; inactive means mostly below about 43%; further: 0% is about no effect
Active calls of the source: *; i = inactive; ? = inconclusive; / = not tested or not shown. Unless noted, the call rests on the fitted dose curve.

SMILES | Pf growth 96h | SARS PLP yeast | Cycloheximide cs | Pf growth 48h | NS1 function inh | Shiga toxin inh
Cc1cccc(Cl)c1NC(=O)N1CCCN(c2nc3ccc(Cl)cc3s2)CC1 | ? | -2% | 25* | ? | -3% | 44*
COc1cc2c(cc1OC)[C@]13CC[N@+]4(C)CC5=CCO[C@H]6CC(=O)N2[C@@H]1C6[C@@H]5C[C@]34O (some centres undefined) | / | / | / | / | 4% | /
Cn1c(=O)c2cc3ccccc3nc2n(C)c1=O | 21% | 1% | 2 | -2% | 4% | -6
COCCCNC(=S)N1CCC(C(=O)c2ccc(Cl)cc2)CC1 | ? | -1% | -3 | -2% | 6% | -12
CC(=O)Cc1nsc(Nc2cccc(C)c2)n1 | i | -1% | 28* | 93% | / | 92*
CC1CCN(C(=O)CCc2nnc(-c3ccccc3)o2)CC1 | ? | ? | 43* | 16% | 1% | 97*
CCn1nc(C)c(/C=N\NC(=O)c2cccc(OC)c2)c1C | 2% | -16% | 11 | 3% | 10% | 18
Cc1cc(SCc2cccc(Cl)c2)nc(=O)[nH]1 | -17% | 7% | 8 | 29% | 7% | 6
O=C(Nc1ccc2c(c1)nc1n2CCN(Cc2ccccc2)C1)c1cccs1 | 16% | -6% | 13 | ? | -15% | 15
CCCCN(C(=O)c1c(CC)noc1C)c1c(N)n(CCCC)c(=O)[nH]c1=O | 37% | 1% | / | 3% | / | /
CCN(Cc1ccccc1)C(c1cc2cc(C)ccc2[nH]c1=O)c1nnnn1CCOC (centres undefined) | 12µM* | 4% | -4 | ? | -37% | 31
CCN1CCN(CCNC(=O)Nc2ccc([N+](=O)[O-])cc2)CC1 | -2% | 0% | -3 | -20% | -5% | -5
COc1cccc(NC(=O)c2cc(=O)c3ccccc3o2)c1 | 76% | -8% | 19* | 66% | -27% | 47*
COc1ccccc1CNC(=O)C1CC(c2ccccc2[N+](=O)[O-])=NO1 (centres undefined) | 11% | -6% | 41* | 35% | -9% | 96*
O=S(=O)(Cc1nc2ccccc2s1)c1ccccc1 | 19% | -2% | 27* | 157% | -5% | 52*
CN1CCN(S(=O)(=O)c2ccc(NC(=O)c3csc4ccccc34)cc2)CC1 | / | -1% | -3 | 4.7µM* | -6% | 30
COc1ccc(C2/C=C\CN(S(=O)(=O)c3ccc(C)cc3)C(Cc3ccccc3)C(=O)N2Cc2ccc(F)cc2)cc1 (centres undefined) | / | / | 9 | / | / | -6
COC(=O)c1ccccc1NC(=O)c1ccc(COc2ccccc2)o1 | 13% | / | -2 | 5% | -14% | 4
CCOC(=O)c1c(N)n[nH]c1-c1ccc(OC)cc1 | / | -3% | 2 | -17% | 3% | -12
CCSc1nnc(CSc2ncccn2)n1C | ? | 5% | -4 | ? | / | -12
CCOC(=O)[C@H]1[C@H]2COc3ccc(Cl)cc3[C@@H]2N2C(=O)CN(Cc3ccccc3)C(=O)[C@@]12C | 5.9µM* | 8.9µM* | / | ? | / | /
O=C(Nc1cccc2ccccc12)c1ccc(F)cc1 | 45% | 2% | 44* | 32% | -22% | 52*
O=C1C=C(c2ccccc2Oc2ccccc2)C[C@@H](c2ccc3c(c2)OCO3)C1 | ? | 3% | / | 3.7µM* | / | /
N#Cc1ccc(NC(=O)N2CCC(c3nc4c(nnn4Cc4cccc(Cl)c4)c(=O)[nH]3)CC2)cc1 | 7.4µM* | 1% | -2 | ? | 3% | 13
CCc1c(C)sc(NC(=O)c2ccco2)c1C#N | 112% | -13% | 37* | 60% | -54% | 69*
SMILES | Pf growth 96h | SARS PLP yeast | Cycloheximide cs | Pf growth 48h | NS1 function inh | Shiga toxin inh
CC(C)NC(=O)NC(=O)COC(=O)c1ccccc1Oc1ccccc1 | -8% | -7% | -3 | / | -1% | 8
O/N=C/c1cc2ccccc2n1Cc1ccccc1F | 15% | -6% | -3 | 2.6µM* | 5% | -6
C=CCNc1nc(-c2cc3ccccc3o2)cs1 | 239% | -42% | 40* | 167% | -5% | 36
COc1ccccc1NC(=O)N1CCC(c2nc3ccccc3o2)CC1 | 23µM* | -2% | -1 | 12% | / | -15
Cc1ccc(C(=O)Nc2ccsc2C(=O)O)cc1 | 212% | 14% | 39* | 103% | -5% | 52*
Fc1ccc(CNC(=S)NCc2cccc(Cl)c2)cc1 | 10µM* | -1% | 6 | ? | ? | -15
Cc1ccnc(NS(=O)(=O)c2ccc(NC(=O)c3ccc(S(=O)(=O)N4CC(C)OC(C)C4)cc3)cc2)n1 (centres undefined) | -44% | 12% | -3 | ? | -13% | 13
COc1ccc(CNC(=O)C2CC(c3ccccc3C(F)(F)F)=NO2)cc1 (centres undefined) | 72% | -3% | 1 | 46% | -4% | -4
O=C(c1ccccc1-c1nc(-c2ccc(Cl)cc2)no1)N1CCCC1 | / | 3% | 45* | 56% | -42% | 74*
C=C1SC(=Nc2ccccc2Cl)N(C(=O)c2sc3ccccc3c2Cl)C1(C)C | ? | -4% | 50* | ? | -7% | 99*
CN1CCC(=O)N([C@H](CSc2ccc(Br)cc2)Cc2ccccc2)CC1 | 3.3µM* | 1% | -2 | 9.3µM* | -1% | -3
Cc1cccc(NS(=O)(=O)c2ccccc2)n1 | 1% | 1% | -6 | 1% | -1% | -6
CCCc1c(OCC(O)COc2ccc3c(=O)cc(C(=O)O)oc3c2CCC)ccc(C(C)=O)c1O (centres undefined) | / | / | -8 | / | / | 8
COc1ccc(C2CC(c3ccccc3)Oc3cc4c(cc32)OCO4)cc1 (centres undefined) | / | / | 23 | / | / | 21
Cn1nc([N+](=O)[O-])nc1S(C)(=O)=O | 4.7µM* | -5% | 31* | -6% | / | 31
CNc1nc(-c2ccc([N+](=O)[O-])cc2)cs1 | i | 6% | 32* | 138% | 0% | 53*
CN1CCN(CCOc2ccc(-c3ccccc3)cc2)CC1 | ? | ? | 46* | ? | -1% | 86*
CCOC(=O)/C(N=Nc1c(Br)cc(Br)cc1Br)=C(\C)O | / | -8% | -1 | 6% | 0% | -22
COc1cc(-c2ccccc2)nc(N)n1 | 3.3µM* | 21% | 87* | / | ? | 77*
Cc1ccc(C(=O)CSc2nnc(-c3ccco3)n2C)cc1 | -23% | 1% | 35* | -9% | -6% | 52*
